PubChem BioAssay AID1159580 (chemical genetic matrix, 2015)
Out of some 5,500 compounds screened, about 2,000 (36%) were called active. Roughly 18% stayed inconclusive and do not appear here. No stated cut-off is given here; in the data, active means normalized growth mostly below about 0.91 (no sharp cut-off); inconclusive means no clear call, values can overlap the other calls; inactive means mostly above about 0.92. Some of the results follow.

Assay: chemical genetic growth profiling, strain panel (AID 1159580);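 further: tested at 20 µM; growth read once vehicle control cultures reached saturation at 30 °C; 1 = growth at the plate median or of vehicle wells; lower values mean less growth of the strain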
Details: growth OD

Measured: normalized growth

COc1cc(NC(C)CCCN)c2ncccc2c1 (configuration not stated)
inactive: S. cerevisiae deletion strains, locus YJR075W, strain HOC1, hits give low values 1 | S. cerevisiae deletion strains, locus YKL009W, strain mrt4, hits give low values 1.02 | S. cerevisiae deletion strains, locus YKL068W, hits give low values 1.01 | S. cerevisiae deletion strains, locus YKL085W, strain MDH1 (second series), hits give low values 1 | S. cerevisiae deletion strains, locus YKL085W, strain MDH1, hits give low values 1 | S. cerevisiae deletion strains, locus YKL160W, strain elf1, hits give low values 0.942 | S. cerevisiae deletion strains, locus YKL190W, strain CNB1, hits give low values 1 | S. cerevisiae deletion strains, locus YKR001C, strain vps1, hits give low values 1.01 | S. cerevisiae deletion strains, locus YKR026C, strain gcn3, hits give low values 1.01 | S. cerevisiae deletion strains, locus YKR091W, strain srl3, hits give low values 0.999 | S. cerevisiae deletion strains, locus YLL001W, strain dnm1, hits give low values 0.965 | S. cerevisiae deletion strains, locus YLL026W, hits give low values 0.998 | S. cerevisiae deletion strains, locus YLL041C, strain sdh2, hits give low values 1 | S. cerevisiae deletion strains, locus YLR027C, strain aat2, hits give low values 0.997 | S. cerevisiae deletion strains, locus YLR039C, strain RIC1, hits give low values 1.03 | S. cerevisiae deletion strains, locus YLR058C, strain SHM2, hits give low values 1.01 | S. cerevisiae deletion strains, locus YLR102C, strain apc9, hits give low values 1.01 | S. cerevisiae deletion strains, locus YLR113W, strain HOG1, hits give low values 1.06 | S. cerevisiae deletion strains, locus YLR221C, strain rsa3, hits give low values 1.01 | S. cerevisiae deletion strains, locus YLR258W, strain gsy2, hits give low values 1.04 | S. cerevisiae deletion strains, locus YLR262C, strain YPT6 (second series), hits give low values 0.956 | S. cerevisiae deletion strains, locus YLR262C, strain YPT6, hits give low values 1.05 | S. cerevisiae deletion strains, locus YLR268W, strain sec22, hits give low values 1.02 | S. cerevisiae deletion strains, locus YLR320W, strain mms22, hits give low values 0.987 | S. cerevisiae deletion strains, locus YLR330W, strain CHS5, hits give low values 1 | S. cerevisiae deletion strains, locus YLR342W, strain FKS1 (second series), hits give low values 0.947 | S. cerevisiae deletion strains, locus YLR342W, strain FKS1, hits give low values 0.991 | S. cerevisiae deletion strains, locus YLR357W, strain rsc2, hits give low values 0.991 | S. cerevisiae deletion strains, locus YLR370C, strain arc18, hits give low values 1.02 | S. cerevisiae deletion strains, locus YLR371W, strain rom2, hits give low values 1.01 | S. cerevisiae deletion strains, locus YLR384C, strain iki3, hits give low values 1.02 | S. cerevisiae deletion strains, locus YLR418C, strain cdc73, hits give low values 0.988 | S. cerevisiae deletion strains, locus YML016C, strain PPZ1, hits give low values 1.01 | S. cerevisiae deletion strains, locus YML032C, strain rad52, hits give low values 1.01 | S. cerevisiae deletion strains, locus YML120C, strain ndi1, hits give low values 0.995 | S. cerevisiae deletion strains, locus YML124C, strain tub3, hits give low values 1.01 | S. cerevisiae deletion strains, locus YMR058W, strain fet3, hits give low values 0.999 | S. cerevisiae deletion strains, locus YMR078C, strain ctf18, hits give low values 0.997 | S. cerevisiae deletion strains, locus YMR125W, strain sto1, hits give low values 0.951 | S. cerevisiae deletion strains, locus YMR129W, hits give low values 1.01 | S. cerevisiae deletion strains, locus YMR205C, strain PFK2, hits give low values 0.962 | S. cerevisiae deletion strains, locus YMR223W, strain ubp8, hits give low values 0.991 | S. cerevisiae deletion strains, locus YMR231W, strain pep5, hits give low values 1.01 | S. cerevisiae deletion strains, locus YMR263W, strain SAP30, hits give low values 1 | S. cerevisiae deletion strains, locus YMR307W, strain GAS1, hits give low values 0.951 | S. cerevisiae deletion strains, locus YNL067W, strain RPL9B, hits give low values 1.01 | S. cerevisiae deletion strains, locus YNL071W, strain lat1, hits give low values 1.01 | S. cerevisiae deletion strains, locus YNL128W, strain TEP1, hits give low values 1 | S. cerevisiae deletion strains, locus YNL153C, strain GIM3, hits give low values 1.01 | S. cerevisiae deletion strains, locus YNL183C, strain NPR1, hits give low values 0.972 | S. cerevisiae deletion strains, locus YNL209W, strain ssb2, hits give low values 1 | S. cerevisiae deletion strains, locus YNL233W, strain BNI4, hits give low values 1 | S. cerevisiae deletion strains, locus YNL248C, strain rpa49, hits give low values 0.938 | S. cerevisiae deletion strains, locus YNL250W, strain rad50, hits give low values 1.02 | S. cerevisiae deletion strains, locus YNL271C, strain bni1, hits give low values 1.02 | S. cerevisiae deletion strains, locus YNL298W, strain CLA4, hits give low values 1.02 | S. cerevisiae deletion strains, locus YNL307C, strain MCK1, hits give low values 1 | S. cerevisiae deletion strains, locus YNL322C, strain KRE1 (second series), hits give low values 1 | S. cerevisiae deletion strains, locus YNL322C, strain KRE1, hits give low values 1 | S. cerevisiae deletion strains, locus YNR049C, strain mso1, hits give low values 1 | S. cerevisiae deletion strains, locus YNR052C, strain pop2, hits give low values 1.02 | S. cerevisiae deletion strains, locus YOL006C, strain TOP1, hits give low values 1.03 | S. cerevisiae deletion strains, locus YOL012C, strain htz1 1 | S. cerevisiae deletion strains, locus YOL147C, strain pex11, hits give low values 1.02 | S. cerevisiae deletion strains, locus YOR001W, strain rrp6, hits give low values 1.02 | S. cerevisiae deletion strains, locus YOR061W, strain CKA2, hits give low values 1 | S. cerevisiae deletion strains, locus YOR069W, strain VPS5, hits give low values 1.01 | S. cerevisiae deletion strains, locus YOR070C, strain gyp1, hits give low values 1.02 | S. cerevisiae deletion strains, locus YOR080W, strain dia2, hits give low values 1.01 | S. cerevisiae deletion strains, locus YOR083W, strain WHI5, hits give low values 0.958 | S. cerevisiae deletion strains, locus YOR106W, strain vam3, hits give low values 0.959 | S. cerevisiae deletion strains, locus YOR136W, strain idh2, hits give low values 1.01 | S. cerevisiae deletion strains, locus YOR144C, strain elg1, hits give low values 1.01 | S. cerevisiae deletion strains, locus YOR184W, strain ser1, hits give low values 1.04 | S. cerevisiae deletion strains, locus YOR231W, strain MKK1, hits give low values 1 | S. cerevisiae deletion strains, locus YOR265W, strain rbl2, hits give low values 1.02 | S. cerevisiae deletion strains, locus YOR270C, strain vph1, hits give low values 1.05 | S. cerevisiae deletion strains, locus YOR290C, strain snf2, hits give low values 0.997 | S. cerevisiae deletion strains, locus YOR316C, strain cot1, hits give low values 1.01 | S. cerevisiae deletion strains, locus YPL051W, strain arl3, hits give low values 0.982 | S. cerevisiae deletion strains, locus YPL055C, strain LGE1, hits give low values 1 | S. cerevisiae deletion strains, locus YPL078C, strain atp4, hits give low values 0.96 | S. cerevisiae deletion strains, locus YPL106C, strain sse1, hits give low values 1 | S. cerevisiae deletion strains, locus YPL240C, strain hsp82, hits give low values 1.01 | S. cerevisiae deletion strains, locus YPL241C, strain CIN2, hits give low values 1 | S. cerevisiae deletion strains, locus YPL256C, strain CLN2, hits give low values 1.07 | S. cerevisiae deletion strains, locus YPR119W, strain clb2, hits give low values 1.01 | S. cerevisiae deletion strains, locus YPR141C, strain kar3, hits give low values 1.01 | S. cerevisiae deletion strains, locus YPR163C, strain tif3, hits give low values 1.01 | S. cerevisiae deletion strains, locus YPR167C, strain met16, hits give low values 1.02 | S. cerevisiae deletion strains, strain wtn01, hits give low values 1.02 | S. cerevisiae strains, strain wild type, hits give low values 1
